Test results: PubChem BioAssay (NCATS)
Records with an inconclusive call do not appear. Entries that show only a call come without a potency. Activity calls are given as the source filed them. Unless noted, calls come from the whole dose curve; as a rule, active = well fitted curve in the direction sought with a large enough effect; inconclusive = small, poorly fitted or top-dose-only effect, or another doubt; inactive = no such curve, though single readings can be large; an effect the other way counts as inactive or inconclusive.

Legend:
[1] = qHTS for Inhibitors of Cell Surface uPA Generation: Validation Assay (AID 493164)
Summary of the method: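 RAW 264.7 cells (4000/well) were plated overnight, then exposed for 18 h at 37 C, 5% CO2 to compounds in a 7-point 1:5 titration (2.45 nM–38.3 uM final). Intracellular ATP was read by ATP-Lite luminescence.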

[2] = biological target: Galactokinase (Homo sapiens) (UniProt P51570); assay: qHTS Validation Assay for Inhibitors of Human Galactokinase (GALK) (AID 493189)
Summary of the method: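 GALK (5 nM) with 35 uM ATP and 100 uM galactose in HEPES pH 8.0 with MgCl2, NaCl, DTT and BSA. Reaction ran 1 h at room temperature. Residual ATP read by Kinase-Glo Plus luminescence.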

[3] = Validation screen for small molecules that induce DNA re-replication in SW480 colon adenocarcinoma cells (AID 504364)
Summary of the method: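 SW480 cells (250/well) exposed 48 h at 37 C, 5% CO2, then Hoechst-stained 40 min. Nuclear DNA content imaged by fluorescence scanning (405 nm excitation, 500-530 nm emission); re-replication scored as increased nuclei with elevated intensity.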

[4] = biological target: Phosphoglycerate kinase, glycosomal (Trypanosoma brucei brucei) (UniProt P07378); assay: qHTS Validation Assay to Find Inhibitors of Phosphoglycerate Kinase (AID 504547)
Summary of the method: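 Inhibition of the enzyme is judged by a Kinase-Glo Plus luminescent signal following a one-hour incubation at room temperature. Because 1,3-BPG is unstable, it is made in situ by GAPDH at 100nM final; no-PGK wells define the baseline.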

[5] = biological target: phosphoglycerate mutase (Leishmania major) (UniProt Q4Q090); assay: qHTS Validation Assay to Find Inhibitors of Phosphoglycerate Mutase (AID 504548);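 note: end-point luminescence from Kinase-GloPlus after the PGAM reaction; series mostly up to about 58 µM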
Summary of the method: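 Inhibition of L. major PGAM was assessed by Kinase-GloPlus luminescence following a 45-minute room-temperature reaction with enzyme at 1.25nM final.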

[6] = Inducers of the Endoplasmic Reticulum Stress Response (ERSR) in human glioma: Validation (AID 504836); note: potency is the fitted concentration of half-maximal effect
Summary of the method: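 ERSR induction read as luciferase luminescence (Bright-Glo, 10 min at room temperature) in stably transfected human U87-MG glioma cells exposed to compounds for 16 h, using GRP78 as sensor.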

[7] = biological target: Ubiquitin carboxyl-terminal hydrolase 1 (Homo sapiens) (UniProt O94782); assay: Inhibitors of USP1/UAF1: Pilot qHTS (AID 504865);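 note: rhodamine fluorescence freed from ubiquitin-rhodamine substrate followed over time; top concentration of the series differs between compounds; nearly all actives have a fitted effect of over 35% in size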
Summary of the method: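 USP1/UAF1 complex at 1 nM preincubated 15 min at room temperature with compound, then Ub-Rho substrate added at 150 nM final. Fluorescence (480/540 nm) read kinetically in 50 mM HEPES pH 7.8, 0.5 mM EDTA, 1 mM TCEP, 0.1 mg/ml BSA, 0.01% Tween-20.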

[8] = qHTS for Inhibitors of ATXN expression: Validation of Cytotoxic Assay (AID 588349)
Summary of the method: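 HEK293 cells treated with titrated compound for 72 hr at 37 degrees C; viability read as intracellular ATP by CellTiter Glo luminescence.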

[9] = qHTS for Inhibitors of ATXN expression: Validation (AID 588378); note: nearly all actives have a fitted effect of over 75% in size; note: potency is the fitted concentration of half-maximal effect
Summary of the method: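 HEK293 cells carrying ATXN2-firefly luciferase reporter, treated with compound 24 h at 37 °C. Viability read first by CellTiter-Fluor (405/525 nm), then reporter expression by Bright-Glo luminescence; controls were a known ATXN2 expression inhibitor and a luciferase inhibitor.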

[10] = biological target: Peptidyl-prolyl cis-trans isomerase NIMA-interacting 1 (Homo sapiens) (UniProt Q13526); assay: qHTS Validation Assay to Find Inhibitors of Pin1 (AID 504536; active = well fitted inhibition curve with a large enough effect in the polarisation, with a control signal flat, not every such curve was filed as active; the % refers to the polarisation)
Summary of the method: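 Fluorescence polarization competition: compounds (titration) displace HiFluor-488-labeled Pin1-1b peptide from Pin1 (0.3 uM final) in pH 7.5 HEPES buffer with DTT, 10 min at room temperature; %Activity normalized to no-enzyme wells, curves fitted.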

Phosphoglycerate kinase, glycosomal (Trypanosoma brucei brucei), sequence (P07378 whole entry, looked up): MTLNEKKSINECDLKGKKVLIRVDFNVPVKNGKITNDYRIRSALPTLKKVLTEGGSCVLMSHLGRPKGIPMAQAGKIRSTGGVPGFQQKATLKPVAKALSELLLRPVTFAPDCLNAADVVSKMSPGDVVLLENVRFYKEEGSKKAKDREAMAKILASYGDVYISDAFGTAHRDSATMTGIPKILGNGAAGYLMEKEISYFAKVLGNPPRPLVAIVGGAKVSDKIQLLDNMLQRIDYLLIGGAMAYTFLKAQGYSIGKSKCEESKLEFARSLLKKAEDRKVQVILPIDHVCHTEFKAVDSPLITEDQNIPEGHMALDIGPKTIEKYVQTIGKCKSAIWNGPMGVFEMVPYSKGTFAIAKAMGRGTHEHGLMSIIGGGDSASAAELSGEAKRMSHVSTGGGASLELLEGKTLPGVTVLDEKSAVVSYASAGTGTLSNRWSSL
Peptidyl-prolyl cis-trans isomerase NIMA-interacting 1 (Homo sapiens), sequence (Q13526 whole entry, looked up): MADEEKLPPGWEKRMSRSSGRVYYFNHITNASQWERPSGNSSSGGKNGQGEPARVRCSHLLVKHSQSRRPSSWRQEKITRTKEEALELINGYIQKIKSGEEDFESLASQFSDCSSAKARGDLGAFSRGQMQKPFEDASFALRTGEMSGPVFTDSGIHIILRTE
Ubiquitin carboxyl-terminal hydrolase 1 (Homo sapiens), sequence (O94782 whole entry, looked up): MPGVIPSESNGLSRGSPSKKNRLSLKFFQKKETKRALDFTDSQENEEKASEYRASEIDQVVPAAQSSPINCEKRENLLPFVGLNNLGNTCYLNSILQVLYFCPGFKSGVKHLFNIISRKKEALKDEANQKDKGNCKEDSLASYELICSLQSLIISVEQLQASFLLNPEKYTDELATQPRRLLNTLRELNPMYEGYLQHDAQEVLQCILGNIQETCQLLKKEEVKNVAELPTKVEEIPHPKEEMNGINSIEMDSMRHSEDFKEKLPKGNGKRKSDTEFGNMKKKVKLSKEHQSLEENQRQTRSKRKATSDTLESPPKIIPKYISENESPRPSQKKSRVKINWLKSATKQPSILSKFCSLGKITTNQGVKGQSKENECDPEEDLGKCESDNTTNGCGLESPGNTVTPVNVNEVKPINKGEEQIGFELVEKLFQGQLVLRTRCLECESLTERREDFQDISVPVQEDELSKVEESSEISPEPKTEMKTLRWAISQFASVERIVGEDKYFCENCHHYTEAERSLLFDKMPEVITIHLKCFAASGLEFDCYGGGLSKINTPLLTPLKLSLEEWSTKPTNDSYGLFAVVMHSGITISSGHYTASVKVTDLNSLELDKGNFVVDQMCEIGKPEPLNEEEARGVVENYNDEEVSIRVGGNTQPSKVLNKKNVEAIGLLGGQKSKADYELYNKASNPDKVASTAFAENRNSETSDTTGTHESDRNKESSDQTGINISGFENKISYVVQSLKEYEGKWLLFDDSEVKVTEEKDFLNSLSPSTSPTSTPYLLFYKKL
phosphoglycerate mutase (Leishmania major), sequence (Q4Q090 1-553): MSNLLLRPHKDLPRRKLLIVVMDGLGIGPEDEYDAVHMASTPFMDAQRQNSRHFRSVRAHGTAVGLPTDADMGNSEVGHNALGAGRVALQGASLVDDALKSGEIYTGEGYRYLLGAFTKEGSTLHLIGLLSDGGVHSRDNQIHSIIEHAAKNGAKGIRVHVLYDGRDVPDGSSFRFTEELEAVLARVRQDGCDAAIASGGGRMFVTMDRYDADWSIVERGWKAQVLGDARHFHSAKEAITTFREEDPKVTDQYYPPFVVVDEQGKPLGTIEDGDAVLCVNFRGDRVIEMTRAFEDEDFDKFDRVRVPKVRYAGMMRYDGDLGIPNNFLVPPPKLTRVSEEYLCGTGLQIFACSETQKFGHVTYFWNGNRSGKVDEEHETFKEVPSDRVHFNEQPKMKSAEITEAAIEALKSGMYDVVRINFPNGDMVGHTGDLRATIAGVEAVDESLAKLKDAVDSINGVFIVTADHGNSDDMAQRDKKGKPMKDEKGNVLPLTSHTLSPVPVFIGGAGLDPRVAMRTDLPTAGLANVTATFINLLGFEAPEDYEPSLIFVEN
Galactokinase (Homo sapiens), sequence (P51570 whole entry, looked up): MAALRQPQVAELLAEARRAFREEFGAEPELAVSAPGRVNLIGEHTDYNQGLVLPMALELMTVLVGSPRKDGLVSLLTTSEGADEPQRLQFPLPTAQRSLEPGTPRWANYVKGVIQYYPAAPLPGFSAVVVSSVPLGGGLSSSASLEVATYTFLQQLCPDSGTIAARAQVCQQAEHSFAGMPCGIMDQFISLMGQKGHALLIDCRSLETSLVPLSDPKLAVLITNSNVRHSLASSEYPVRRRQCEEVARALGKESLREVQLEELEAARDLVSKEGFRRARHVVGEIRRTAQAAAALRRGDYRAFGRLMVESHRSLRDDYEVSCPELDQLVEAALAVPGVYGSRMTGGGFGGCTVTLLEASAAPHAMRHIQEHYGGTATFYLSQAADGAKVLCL

SMILES	outcome [1]	outcome [2]	outcome [3]	outcome [4]	outcome [5]	Potency [6]	Potency [7]	outcome [8]	Potency [9]	outcome [10]
NC1CC1c1ccccc1 (stereo not drawn)	inactive	inactive	inactive	inactive	inactive	inactive	inactive	inactive	inactive	
C[N+]1(C)C2CCC1CC(OC(=O)C(CO)c1ccccc1)C2 (stereo not drawn)	inactive	inactive	inactive	inactive	inactive	inactive	inactive	inactive	inactive	
CCCN1CCO[C@@H]2c3cc(O)ccc3OC[C@H]21	inactive	inactive	inactive	inactive	inactive	inactive	inactive	inactive	inactive	inactive
CCCCc1ccc(C(=O)O)nc1	inactive	inactive	inactive	inactive	inactive	inactive	inactive	inactive	inactive	inactive
O=C(Cc1ccc(Cl)c(Cl)c1)N1CCCCC1CN1CCCC1 (stereo not drawn)	inactive	inactive	inactive	inactive	inactive	inactive	inactive			
CC(=O)[C@H]1CCC2C3CC[C@H]4C[C@H](O)CC[C@]4(C)C3CC[C@@]21C (stereo partly drawn)	inactive	inactive	inactive	inactive	inactive	inactive	inactive	inactive	inactive	
C[C@@H](N)Cc1cnc[nH]1	inactive	inactive	inactive	inactive	inactive	inactive	inactive	inactive	inactive	
Clc1cnc(Oc2ccc(Oc3ncc(Cl)cc3Cl)cc2)c(Cl)c1	inactive	inactive	inactive	inactive	inactive	inactive	inactive	inactive	inactive	
S=C(NC1CCCCC1)N1CCC(c2cnc[nH]2)CC1	inactive	inactive	inactive	inactive	inactive	inactive	inactive	inactive	inactive	inactive
Cc1nccc2c1[nH]c1ccccc12	inactive	inactive	inactive	inactive	inactive	inactive	inactive	inactive	inactive	
CN[C@@H]1C[C@@H](c2ccc(Cl)c(Cl)c2)c2ccccc21	inactive	inactive	inactive	inactive	inactive	inactive	inactive		20 µM (active)	inactive
CNCCc1c[nH]c2ccc(O)cc12	inactive	inactive	inactive	inactive	inactive	inactive	inactive	inactive	inactive	
C#CCOC(=O)C1=CCCN(C)C1	inactive	inactive	inactive	inactive	inactive	inactive	inactive	inactive	inactive	inactive
CCCN1CCC[C@H](c2cccc(O)c2)C1	inactive	inactive	inactive	inactive	inactive	inactive	inactive	inactive	inactive	
C[C@@H]1O[C@H](C[N+](C)(C)C)C[C@H]1O	inactive	inactive	inactive	inactive	inactive	inactive	inactive	inactive	inactive	
O=C1CCCN1CC#CCN1CCCC1	inactive	inactive	inactive	inactive	inactive	inactive	inactive	inactive	inactive	
C[C@]12CCC3C(CC[C@H]4C[C@H](O)CC[C@]34C)C1CC[C@@H]2C(=O)CO (stereo partly drawn)	inactive	inactive	inactive	inactive	inactive	inactive	inactive	inactive	inactive	inactive
NC(N)=NOCCC(N)C(=O)O (stereo not drawn)	inactive	inactive	inactive	inactive	inactive	inactive	inactive	inactive	inactive	
c1ccc2sc(C3(N4CCCCC4)CCCCC3)cc2c1	inactive	inactive	inactive	inactive	inactive	inactive	inactive	inactive	inactive	
O=C(O)Cc1cnc[nH]1	inactive	inactive	inactive	inactive	inactive	inactive	inactive	inactive	inactive	

SMILES	outcome [1]	outcome [2]	outcome [3]	outcome [4]	outcome [5]	Potency [6]	Potency [7]	outcome [8]	Potency [9]	outcome [10]
NCCc1c[nH]c2ccccc12	inactive	inactive	inactive	inactive	inactive	inactive	inactive	inactive	inactive	
NC1CCc2cc(O)c(O)cc2C1 (stereo not drawn)	inactive	inactive	inactive	inactive	inactive	inactive	inactive	inactive	inactive	inactive
C[C@]12N[C@H](Cc3ccccc31)c1ccccc12	inactive	inactive	inactive	inactive	inactive	inactive	inactive	inactive	inactive	
CC(=O)NCCc1c[nH]c2ccccc12	inactive	inactive	inactive	inactive	inactive	inactive	inactive	inactive	inactive	
CCCN(CCC)C1CCc2ccc(O)cc2C1 (stereo not drawn)	inactive	inactive	inactive	inactive	inactive	inactive	inactive	inactive	inactive	
O=C(O)CC[N+](=O)[O-]	inactive	inactive	inactive	inactive	inactive	inactive	inactive	inactive	inactive	
Cn1cnc(CCN)c1	inactive	inactive	inactive	inactive	inactive	inactive	inactive	inactive	inactive	
CC(C)Oc1cccnc1N(C)C1CCN(Cc2ccccc2)CC1	inactive	inactive	inactive	inactive	inactive	inactive	inactive	inactive	inactive	
NC(=NCCC[C@H](N)C(=O)O)N[N+](=O)[O-]	inactive	inactive	inactive	inactive	inactive	inactive	inactive	inactive	inactive	
CS(=N)(=O)CC[C@H](N)C(=O)O (stereo partly drawn)	inactive	inactive	inactive	inactive	inactive	inactive	inactive	inactive	inactive	
CN1C2CCC1CC(OC(=O)c1cc(Cl)cc(Cl)c1)C2 (stereo not drawn)	inactive	inactive	inactive	inactive	inactive	inactive	inactive	inactive		inactive
NCCc1c[nH]c2ccc(O)cc12	inactive	inactive	inactive	inactive	inactive	inactive	inactive	inactive	inactive	inactive
NC(CCP(=O)(O)O)C(=O)O (stereo not drawn)	inactive	inactive	inactive	inactive	inactive	inactive	inactive	inactive	inactive	
CC(C)NC(C)Cc1ccc(I)cc1 (stereo not drawn)	inactive	inactive	inactive	inactive	inactive	inactive	inactive	inactive		
NC(CP(=O)(O)O)C(=O)O (stereo not drawn)	inactive	inactive	inactive	inactive	inactive	inactive	inactive	inactive	inactive	
CC1=NN=C(c2ccc(N)cc2)c2cc3c(cc2C1)OCO3	inactive	inactive	inactive	inactive	inactive	inactive	inactive	inactive	inactive	
O=C(O)[C@@H]1CCN1	inactive	inactive	inactive	inactive	inactive	inactive	inactive	inactive	inactive	
Cc1cccc(C#Cc2ccccc2)n1						inactive				
CC(Cc1ccc(O)cc1)NCC(O)c1cc(O)cc(O)c1 (stereo not drawn)	inactive	inactive	inactive	inactive	inactive	inactive	inactive	inactive	inactive	
NC(=O)CN1CC(O)CC1=O (stereo not drawn)	inactive	inactive	inactive	inactive	inactive	inactive	inactive	inactive	inactive	

SMILES	outcome [1]	outcome [2]	outcome [3]	outcome [4]	outcome [5]	Potency [6]	Potency [7]	outcome [8]	Potency [9]	outcome [10]
COc1cc2c(cc1O)CC[C@@H]1[C@@H]2CC[C@]2(C)[C@@H](O)CC[C@@H]12						inactive				
CC[C@@H](C(N)=O)N1CCCC1=O	inactive			inactive	inactive	inactive	inactive	inactive	inactive	
CC(C)(Sc1ccc(CCN(CCCCC2CCCCC2)C(=O)NC2CCCCC2)cc1)C(=O)O						inactive				
COC(=O)[C@@H](N)CCCN=C(N)N[N+](=O)[O-]	inactive			inactive	inactive	inactive	inactive	inactive	inactive	
CNCCc1ccc(O)c(O)c1	inactive	inactive				inactive	inactive			
Clc1ccc(C(c2ccc(Cl)cc2)n2cc[n+](CC(OCc3ccc(Cl)cc3Cl)c3ccc(Cl)cc3Cl)c2)cc1 (stereo not drawn)		inactive				inactive				
CC[C@@H]1C(=O)OC[C@@H]1Cc1cncn1C		inactive	inactive							
Oc1ccc2c3c1O[C@H]1c4[nH]c5c(c4C[C@@]4(O)[C@@H](C2)N(CC2CC2)CC[C@]314)C[C@@]1(O)[C@H]2Cc3ccc(O)c4c3[C@@]1(CCN2CC1CC1)[C@H]5O4	inactive	inactive	inactive	inactive	inactive	inactive	inactive		inactive	
Cc1nc(-c2ccc(-c3ccc(C(=O)N4CCc5cc6c(cc54)C4(CCN(C)CC4)CO6)cc3)c(C)c2)no1		inactive	inactive							
NC(CO)C(=O)NNCc1ccc(O)c(O)c1O (stereo not drawn)						inactive				
NCCCC(N)(C(=O)O)C(F)F (stereo not drawn)						inactive				
CC(C[N+](C)(C)C)OC(N)=O (stereo not drawn)						inactive				
O=C(N[C@H]1CN2CCC1CC2)c1ccc(Cl)cc1	inactive			inactive	inactive	inactive	inactive	inactive	inactive	
C[C@]12C[C@H](O)[C@H]3[C@@H](CCC4=CC(=O)CC[C@@]43C)[C@@H]1CC[C@@H]2C(=O)CO						inactive				
CC[C@@]1(O)C(=O)OCc2c1cc1n(c2=O)Cc2cc3ccccc3nc2-1	inactive	inactive	inactive	inactive	inactive	inactive	inactive		inactive	
C/C=C(/C)C(=O)O[C@H]1C(C)=C2[C@H]([C@@H]1OC(=O)CCCCCCC)[C@@](C)(OC(C)=O)C[C@H](OC(=O)CCC)[C@@]1(O)[C@H]2OC(=O)[C@@]1(C)O	inactive			inactive	inactive	0.0165 µM (active)				
Cc1c(C(=O)c2cccc3ccccc23)c2cccc3c2n1[C@H](CN1CCOCC1)CO3		inactive	inactive	inactive	inactive				15.8 µM (active)	
C[N+](C)(C)CC(=O)O		inactive	inactive			inactive	inactive			
CC1=C(/C=C/C(C)=C/C=C/C(C)=C/C(=O)O)C(C)(C)CCC1						inactive				
